# Assay outcomes from PubChem BioAssay.
# Measles CPE: protection of cells from measles virus; hit rate 1.5% among 140,000; Measles virus-infected cells, CPE protection, absorbance; protection (pct of control), % at 4 µM; in the data active = protection mostly above about 24%, no sharp cut-off; inactive = mostly below about 26%
# CYP2C9 act: increases human cytochrome P450 2C9 activity. P11712. recombinant CYP2C9, luciferin-H conversion, luminescence; active compounds read high; factor 1 = untreated enzyme, 0 = blocked. activation factor at 5 µM. hit rate 1.4% among 96,000. AID 1024;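 active = activation factor of 2 or more for CYP2C9 at a 5 µM dose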
# CYP2C19 inhib: blocks human cytochrome P450 2C19; hit rate 21% among 96,000; inhibition, % at 5 µM; CYP2C19 Supersomes, luciferin-H EGE luminescence, 30 min; AID 778; P33261;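 active = CYP2C19 inhibition above a set limit at 5 µM in the primary screen, cut at about 50% in these data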
# Target sequence (P33261 whole entry, looked up): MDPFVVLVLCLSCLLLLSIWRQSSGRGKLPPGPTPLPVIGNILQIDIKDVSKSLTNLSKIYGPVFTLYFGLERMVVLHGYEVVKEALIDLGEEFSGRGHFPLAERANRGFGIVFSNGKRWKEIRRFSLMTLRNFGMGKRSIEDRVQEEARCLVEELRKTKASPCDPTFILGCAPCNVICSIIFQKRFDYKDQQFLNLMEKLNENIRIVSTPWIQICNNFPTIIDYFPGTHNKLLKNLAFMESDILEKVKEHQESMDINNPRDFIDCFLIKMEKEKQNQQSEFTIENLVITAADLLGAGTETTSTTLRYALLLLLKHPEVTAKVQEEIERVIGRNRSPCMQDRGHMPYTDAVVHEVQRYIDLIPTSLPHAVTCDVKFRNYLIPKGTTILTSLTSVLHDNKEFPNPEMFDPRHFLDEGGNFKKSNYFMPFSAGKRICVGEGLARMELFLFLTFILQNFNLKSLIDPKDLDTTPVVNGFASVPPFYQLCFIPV
# CYP2C9 inhib: inhibitors of human CYP2C9 | CYP2C9 Supersomes, luciferin-H conversion, luminescence | inhibition, % at 5 µM | hit rate 20% among 96,000 | AID 777;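 active = blocking of liver enzyme CYP2C9 beyond about 50% at 5 µM, limit read from the data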
# CYP2C19 activ: increases human CYP2C19 enzyme activity. 96,000 tested, under 10 active. P33261. recombinant CYP2C19, luciferin-H EGE luminescence; active compounds read high; 0 = fully inhibited enzyme, 1 = untreated enzyme. AID 1025. activation factor at 5 µM;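 active = activation factor of at least 2 at 5 µM in the primary screen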
# Numbers stand for hits; – = inactive; · = no result given. In the library only some 22% were active in any assay of this set; here they are far more common.
SMILES,Measles CPE,CYP2C9 act,CYP2C19 inhib,CYP2C9 inhib,CYP2C19 activ
Cc1ccccc1OCc1nc2ccccc2c(=O)n1NC(=O)c1ccco1,–,·,·,·,·
O=C(NCc1ccc(F)cc1)C1CCCN(S(=O)(=O)c2cccnc2)C1 (stereo not drawn),–,–,–,–,–
CCOc1ccc(S(=O)(=O)N(CCO)CCO)cc1-c1nc2c(C(C)(C)C)nn(C)c2c(=O)[nH]1,–,–,–,59,–
O=C1NC(=Nc2ccc(Cl)cc2)/C(=C/c2ccco2)S1,–,·,·,·,·
CCc1cc2c(=O)n(Cc3ccco3)c(SCc3c(C)noc3C)nc2s1,–,–,51.1,90.2,–
Cc1ccc(-n2c(CNc3ccc(F)cc3)nnc2SCC(=O)NCc2ccco2)cc1,–,–,–,61,–
Cc1cc2c(cc(C(=O)N3CCC(C(=O)N4CCCC4)CC3)n2Cc2c(F)cccc2Cl)o1,–,–,96,78,–
CSc1nc(-c2ccccc2)nc(N2CCN(C)CC2)c1C(C)=O,–,–,56,53,–
CCOC(=O)COc1ccc(S(=O)(=O)N2CCc3ccccc3C2)cc1,–,–,55.9,–,–
Cc1cccc(OCCNc2cc(N3CCN(CCO)CC3)ccc2[N+](=O)[O-])c1,–,·,·,·,·
N#Cc1ccsc1NC(=O)CN1CCN(c2ccccc2O)CC1,–,·,·,·,·
CC(C)(CNC(=O)c1cc2ccccc2o1)N1CCOCC1,–,–,–,–,–
CC(=O)Nc1nc(S(=O)(=O)c2ccc(C)cc2)c(Cl)s1,–,–,55,–,–
N#Cc1ccccc1Cn1c(=O)n(Cc2ccc(C(=O)NCc3ccco3)cc2)c(=O)c2ccccc21,–,·,·,·,·
Cc1ccc(/C=N/n2c(-c3ccncc3)n[nH]c2=S)cc1,–,·,·,·,·
COc1ccc(C2CC(c3ccccc3C)n3nc(N)nc3N2)cc1 (stereo not drawn),–,–,57,–,–
C1CCC(n2nnnc2CN2CCCC2)CC1,–,–,–,–,–
CCn1c(C)c(C(C)=O)c(SC)nc1=S,–,–,–,–,–
COc1cccc2c1OC1(C)CC2NC(=O)N1c1cccc(C(=O)Nc2ccc3c(c2)OCCO3)c1 (stereo not drawn),–,–,–,72.4,–
COC(=O)c1cc(C(=O)OC)cc(-n2c(C)cc(C(=O)COC(=O)CNS(=O)(=O)c3ccc(C)cc3)c2C)c1,–,·,·,·,·
O=C(CCNS(=O)(=O)c1cccc2nonc12)NC1CCCc2ccccc21 (stereo not drawn),–,2.4,–,–,–
CN(C)CC(O)COc1cc2ccccc2cc1C(=O)N1CCCCC1 (stereo not drawn),–,–,–,–,–
Cc1ccc2c(c1)N(CCCC(=O)NCCC1=CCCCC1)C(=O)CO2,–,–,59,58,–
O=C(Nc1cccs1)Nc1ccc(F)cc1F,–,·,·,·,·
CCOc1c(OC(C)=O)ccc(/C=C/c2ccc3cccc(OC)c3n2)c1[N+](=O)[O-],–,·,·,·,·
SMILES,Measles CPE,CYP2C9 act,CYP2C19 inhib,CYP2C9 inhib,CYP2C19 activ
CCOC(=O)/C(=N\Nc1cccc(C(F)(F)F)c1)N(CCOC)CCOC,–,–,99,89,–
O=c1c2c(ncn1CCO)nc1n2CCC1,–,·,·,·,·
Cc1c(C(=O)N2CC(C)OC(C)C2)sc2nc(-c3ccc(F)cc3)cn12 (stereo not drawn),–,–,–,–,–
Cc1ccccc1Nc1nc(-c2sc(NC(=O)c3ccccc3)nc2C)cs1,–,–,55,–,–
CCc1nccn1C(=O)c1cnn2c(C(F)F)cc(-c3ccccc3)nc12,–,–,–,–,–
N#Cc1cnn(-c2ncnc3sc4c(c23)CCCC4)c1N,–,–,–,89,–
Cc1cc(OCC(=O)Nc2ccc(F)c(F)c2)nc(C(C)C)n1,–,–,73,–,–
Cc1cccc(OCCn2c(CCCO)nc3ccccc32)c1,–,–,90.9,68.3,–
C=C(C)CSc1nnc(-c2cccc(Cl)c2)n1N,–,–,58,–,–
CCOC(=O)C1(CC/C(C)=N\NC(N)=O)CC(C)OC1=O (stereo not drawn),–,·,·,·,·
C=CCNc1nnc(-c2ccncc2)s1,–,–,77,–,–
COc1ccc(-c2cc3nc(C)cc(N)n3n2)cc1,–,–,77.1,–,–
O=C(NCc1cccs1)c1ccc(CS(=O)(=O)c2ccc(Cl)cc2)o1,–,–,52,72,–
